Data: the supplement of paper PMC10849652
Of roughly 8,800 targets only a part is listed; those with a hit were picked by preference. About 0.5% of all pairs of compound and target were hits.

Columns and labels:
Assay in all cases: log2 fold change, soluble protein after heating vs DMSO (PISA); higher = thermal stabilisation; K562 lysate, 10 uM; active = over 0.2 and 3.5 SD of the protein, either way, in both replicates (recomputed)
erlotinib = compound: C#Cc1cccc(Nc2ncnc3cc(OCCOC)c(OCCOC)cc23)c1 [erlotinib]
How it was run: (§1)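 Thermal stability, expressed as log-two fold change relative to solvent controls, is given from duplicates. Crude K562 extract in PBS pH 7.4 with 1 mM MgCl2, at 1 mg/mL protein, was treated with 10 μM compound for 30 min and heated in aliquots for 3 min across 48°C-58°C. After pooling, adjustment to 0.5% NP-40 at 4°C and centrifugation at 21,000xg for 90 min, supernatant protein was measured by TMTpro 16plex LC-MS/MS with channel sums equalised.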

[1] = compound: C/C(=N\NC(=O)C1=CC(=CC=C1)S(=O)(=O)N2CCOCC2)/C3=C(C=CC(=C3)Cl)O
How it was run: as §1

[2] = compound: C1=CC(=CC=C1C2=NC3=C(N2)C=C(C=C3)C(=O)N)OC4=CC=C(C=C4)Cl
How it was run: as §1

[3] = compound: C1=CC2=C(C=CC(=C2)/C=C\3/C(=O)NC(=NCC4=CC=CS4)S3)N=C1
How it was run: as §1

[4] = compound: C1=CC2=NC=CN=C2C=C1/C=C/3\C(=O)NC(=O)S3
How it was run: as §1

[5] = compound: C1=CC=C(C=C1)C2=NC(=C(N2)C3=CC=NC=C3)C4=CC(=C(C=C4)Cl)O
How it was run: as §1

[6] = compound: C1=CC=C2C(=C1)C3=NNC4=CC=CC(=C43)C2=O
How it was run: as §1

[7] = compound: C1CCN(C1)C(=O)NC2=CC=CC(=C2)NC3=NC=C(C(=N3)NCCC4=CN=CN4)Br
How it was run: as §1

[8] = compound: C1CN(CCC1(CC2=CC=C(C=C2)Cl)N)C3=NC=NC4=C3C=CN4
How it was run: as §1

IRAK-1-4 Inhibitor I = compound: C1COCCN1CCN2C3=CC=CC=C3N=C2NC(=O)C4=CC(=CC=C4)[N+](=O)[O-] [IRAK-1-4 Inhibitor I]
How it was run: as §1

Measured: log2 fold change

QRSL1 (UniProt Q9H0R6)
Sequence of UniProt Q9H0R6 (Q9H0R6 whole entry, looked up): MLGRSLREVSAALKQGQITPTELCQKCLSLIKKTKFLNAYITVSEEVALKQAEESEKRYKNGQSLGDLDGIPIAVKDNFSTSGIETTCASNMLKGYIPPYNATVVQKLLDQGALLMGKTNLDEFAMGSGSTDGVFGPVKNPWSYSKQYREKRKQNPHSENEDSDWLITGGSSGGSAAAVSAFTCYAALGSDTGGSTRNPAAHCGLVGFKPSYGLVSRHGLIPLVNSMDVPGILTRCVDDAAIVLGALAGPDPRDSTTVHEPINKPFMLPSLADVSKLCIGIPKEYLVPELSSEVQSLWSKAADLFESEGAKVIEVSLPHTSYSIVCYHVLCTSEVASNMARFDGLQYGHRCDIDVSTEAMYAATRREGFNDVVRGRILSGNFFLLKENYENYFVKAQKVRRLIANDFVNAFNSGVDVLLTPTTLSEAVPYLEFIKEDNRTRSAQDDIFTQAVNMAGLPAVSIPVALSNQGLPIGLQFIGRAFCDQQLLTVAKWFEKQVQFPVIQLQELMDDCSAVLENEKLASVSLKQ
inactive: erlotinib -0.01 | [1] -0.003 | [2] 0.004 | [3] -0.14 | [4] -0.111 | [5] 0.002 | [6] 0.116 | [7] -0.017 | [8] 0.022 | IRAK-1-4 Inhibitor I -0.01

SCO1 (UniProt O75880)
inactive: erlotinib 0.008 | [1] -0.06 | [2] 0.036 | [3] -0.014 | [4] 0.011 | [5] 0.012 | [6] -0.045 | [7] 0.033 | [8] 0.068 | IRAK-1-4 Inhibitor I 0.006

ROCK1 (UniProt Q13464)
inactive: erlotinib -0.01 | [1] 0.029 | [2] 0 | [3] 0.075 | [4] -0.036 | [5] -0.004 | [6] -0.041 | [7] 0.008 | [8] 0.075 | IRAK-1-4 Inhibitor I 0.004

RDH10 (UniProt Q8IZV5)
Sequence of UniProt Q8IZV5 (Q8IZV5 whole entry, looked up): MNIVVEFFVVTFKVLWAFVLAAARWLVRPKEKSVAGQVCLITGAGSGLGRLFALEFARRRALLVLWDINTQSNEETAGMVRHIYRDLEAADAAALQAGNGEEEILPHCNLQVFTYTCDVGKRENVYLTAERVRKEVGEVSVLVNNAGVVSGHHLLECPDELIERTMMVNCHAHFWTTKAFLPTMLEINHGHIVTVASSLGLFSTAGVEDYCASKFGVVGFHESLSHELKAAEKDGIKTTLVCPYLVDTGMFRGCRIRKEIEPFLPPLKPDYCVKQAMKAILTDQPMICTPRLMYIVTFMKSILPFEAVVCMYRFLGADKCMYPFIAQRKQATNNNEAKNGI
inactive: erlotinib 0.043 | [1] 0.001 | [2] -0.019 | [3] 0.087 | [4] -0.028 | [5] -0.022 | [6] -0.013 | [7] 0.024 | [8] -0.023 | IRAK-1-4 Inhibitor I 0.001

RAB8B (UniProt Q92930)
inactive: erlotinib 0.013 | [1] -0.042 | [2] 0.049 | [3] 0.113 | [4] 0.004 | [5] 0.034 | [6] 0.125 | [7] 0 | [8] -0.006 | IRAK-1-4 Inhibitor I 0.035

RBM4 (UniProt Q9BWF3)
Sequence of UniProt Q9BWF3 (Q9BWF3 whole entry, looked up): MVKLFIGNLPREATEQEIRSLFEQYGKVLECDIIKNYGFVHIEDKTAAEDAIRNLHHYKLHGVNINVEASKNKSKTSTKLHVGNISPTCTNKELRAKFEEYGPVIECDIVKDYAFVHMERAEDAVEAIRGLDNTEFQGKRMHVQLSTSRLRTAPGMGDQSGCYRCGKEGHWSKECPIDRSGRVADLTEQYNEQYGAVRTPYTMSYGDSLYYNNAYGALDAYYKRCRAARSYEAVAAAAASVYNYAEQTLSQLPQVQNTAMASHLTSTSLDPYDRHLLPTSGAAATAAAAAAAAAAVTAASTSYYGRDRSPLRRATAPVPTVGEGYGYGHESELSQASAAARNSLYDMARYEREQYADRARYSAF
inactive: erlotinib -0.031 | [1] 0.059 | [2] -0.008 | [3] 0.009 | [4] 0.008 | [5] -0.065 | [6] -0.008 | [7] 0.001 | [8] 0 | IRAK-1-4 Inhibitor I -0.003

RNF213, A0A0A0MTC1
inactive: erlotinib 0.041 | [1] 0.004 | [2] 0 | [3] 0.042 | [4] 0.015 | [5] 0.021 | [6] -0.045 | [7] -0.005 | [8] 0.047 | IRAK-1-4 Inhibitor I 0.025

RANBP2 (UniProt P49792)
inactive: erlotinib 0.017 | [1] 0.014 | [2] -0.004 | [3] -0.011 | [4] -0.012 | [5] -0.004 | [6] -0.038 | [7] -0.001 | [8] -0.007 | IRAK-1-4 Inhibitor I -0.019

RANBP6 (UniProt O60518)
inactive: erlotinib 0.045 | [1] -0.043 | [2] -0.003 | [3] -0.034 | [4] 0.061 | [5] 0.027 | [6] 0.021 | [7] 0.044 | [8] -0.019 | IRAK-1-4 Inhibitor I 0.04

RARS (UniProt P54136)
inactive: erlotinib 0.037 | [1] 0.029 | [2] -0.023 | [3] 0.023 | [4] 0.043 | [5] 0.029 | [6] -0.025 | [7] -0.005 | [8] 0.005 | IRAK-1-4 Inhibitor I 0.008

RAB3IL1 (UniProt Q8TBN0)
inactive: erlotinib -0.026 | [1] 0.005 | [2] -0.021 | [3] 0.024 | [4] -0.05 | [5] 0.053 | [6] -0.038 | [7] -0.013 | [8] -0.003 | IRAK-1-4 Inhibitor I 0.011

RAB6D (UniProt Q53S08)
inactive: erlotinib 0.027 | [1] -0.071 | [2] 0.054 | [3] -0.025 | [4] -0.048 | [5] -0.019 | [6] 0.044 | [7] -0.038 | [8] 0.157 | IRAK-1-4 Inhibitor I 0.003

RAC2 (UniProt P15153)
inactive: erlotinib 0.009 | [1] 0.018 | [2] 0.014 | [3] -0.035 | [4] -0.01 | [5] 0.012 | [6] 0.034 | [7] 0.069 | [8] -0.036 | IRAK-1-4 Inhibitor I 0.024

RFC4 (UniProt P35249)
Sequence of UniProt P35249 (P35249 whole entry, looked up): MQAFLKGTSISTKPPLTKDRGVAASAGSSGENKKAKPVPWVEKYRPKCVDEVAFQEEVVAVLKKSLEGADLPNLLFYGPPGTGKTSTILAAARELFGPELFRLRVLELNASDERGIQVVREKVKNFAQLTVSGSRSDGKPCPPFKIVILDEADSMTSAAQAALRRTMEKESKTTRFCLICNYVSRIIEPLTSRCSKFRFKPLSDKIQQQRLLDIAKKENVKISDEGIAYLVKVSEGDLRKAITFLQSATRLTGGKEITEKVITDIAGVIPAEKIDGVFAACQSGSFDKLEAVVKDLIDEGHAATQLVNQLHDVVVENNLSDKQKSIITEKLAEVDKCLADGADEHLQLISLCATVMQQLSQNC
inactive: erlotinib 0.006 | [1] 0.027 | [2] -0.033 | [3] -0.027 | [4] 0.018 | [5] 0.007 | [6] -0.056 | [7] -0.022 | [8] -0.012 | IRAK-1-4 Inhibitor I -0.018

REL isoform 2 (UniProt Q04864)
inactive: erlotinib 0.022 | [1] -0.005 | [2] -0.048 | [3] 0.016 | [4] -0.017 | [5] 0.037 | [6] -0.019 | [7] -0.011 | [8] -0.02 | IRAK-1-4 Inhibitor I 0.019

RNF181 (UniProt Q9P0P0)
inactive: erlotinib 0.031 | [1] 0.037 | [2] 0.016 | [3] 0.036 | [4] -0.001 | [5] 0.022 | [6] -0.058 | [7] 0.03 | [8] 0.099 | IRAK-1-4 Inhibitor I -0.014

SCAF1 (UniProt Q9H7N4)
Sequence of UniProt Q9H7N4 (Q9H7N4 whole entry, looked up): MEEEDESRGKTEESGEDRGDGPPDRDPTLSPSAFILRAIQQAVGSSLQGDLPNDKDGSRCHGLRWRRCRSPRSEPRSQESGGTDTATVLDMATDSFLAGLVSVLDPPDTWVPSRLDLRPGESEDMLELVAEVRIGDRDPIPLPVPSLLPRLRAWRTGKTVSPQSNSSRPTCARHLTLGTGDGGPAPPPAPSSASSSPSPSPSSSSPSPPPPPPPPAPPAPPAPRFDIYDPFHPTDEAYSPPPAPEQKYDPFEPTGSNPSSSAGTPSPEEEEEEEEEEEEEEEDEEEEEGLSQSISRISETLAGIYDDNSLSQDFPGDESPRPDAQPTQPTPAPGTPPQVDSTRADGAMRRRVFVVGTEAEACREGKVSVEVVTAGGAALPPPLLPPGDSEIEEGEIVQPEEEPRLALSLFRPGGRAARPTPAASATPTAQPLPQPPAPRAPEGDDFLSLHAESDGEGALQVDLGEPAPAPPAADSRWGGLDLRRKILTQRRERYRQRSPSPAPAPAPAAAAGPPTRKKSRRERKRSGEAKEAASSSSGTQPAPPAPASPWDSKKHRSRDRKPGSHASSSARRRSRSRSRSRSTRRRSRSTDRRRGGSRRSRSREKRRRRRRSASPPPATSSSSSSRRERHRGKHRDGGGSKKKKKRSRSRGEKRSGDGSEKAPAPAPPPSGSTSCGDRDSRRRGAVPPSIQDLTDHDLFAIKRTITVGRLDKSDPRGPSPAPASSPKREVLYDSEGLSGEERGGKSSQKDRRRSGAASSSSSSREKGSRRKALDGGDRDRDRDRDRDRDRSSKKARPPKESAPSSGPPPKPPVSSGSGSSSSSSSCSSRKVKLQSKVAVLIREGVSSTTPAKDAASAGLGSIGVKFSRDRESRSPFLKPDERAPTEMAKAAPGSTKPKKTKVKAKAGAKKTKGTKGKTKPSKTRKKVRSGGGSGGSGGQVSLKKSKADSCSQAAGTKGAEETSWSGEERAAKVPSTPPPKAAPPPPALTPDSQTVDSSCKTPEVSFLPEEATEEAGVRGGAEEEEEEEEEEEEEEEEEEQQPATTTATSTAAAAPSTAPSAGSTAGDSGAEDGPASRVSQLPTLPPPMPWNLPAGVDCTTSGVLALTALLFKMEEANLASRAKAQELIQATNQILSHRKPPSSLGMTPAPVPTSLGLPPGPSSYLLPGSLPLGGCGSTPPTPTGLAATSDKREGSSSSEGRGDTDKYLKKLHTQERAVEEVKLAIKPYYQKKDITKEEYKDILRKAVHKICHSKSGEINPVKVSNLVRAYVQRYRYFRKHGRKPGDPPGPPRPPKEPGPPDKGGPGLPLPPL
inactive: erlotinib 0.016 | [1] 0.113 | [2] 0.066 | [3] 0.218 | [4] 0.025 | [5] -0.022 | [6] 0.033 | [7] 0.047 | [8] 0.041 | IRAK-1-4 Inhibitor I 0.081

RCAN1 (UniProt P53805)
Sequence of UniProt P53805 (P53805 whole entry, looked up): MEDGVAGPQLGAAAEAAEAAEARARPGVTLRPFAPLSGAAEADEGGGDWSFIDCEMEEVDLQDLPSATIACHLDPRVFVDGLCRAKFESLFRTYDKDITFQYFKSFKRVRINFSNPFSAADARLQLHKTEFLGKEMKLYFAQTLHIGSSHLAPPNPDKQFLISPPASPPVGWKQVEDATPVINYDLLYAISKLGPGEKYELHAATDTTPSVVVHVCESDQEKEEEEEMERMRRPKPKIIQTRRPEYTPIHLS
inactive: erlotinib 0.06 | [1] -0.206 | [2] -0.033 | [3] -0.018 | [4] -0.04 | [5] 0.008 | [6] 0.045 | [7] -0.095 | [8] 0.016 | IRAK-1-4 Inhibitor I -0.024

SDHC (UniProt Q99643)
inactive: erlotinib 0.013 | [1] 0.002 | [2] 0.001 | [3] 0 | [4] -0.048 | [5] -0.01 | [6] 0.02 | [7] -0.02 | [8] -0.067 | IRAK-1-4 Inhibitor I 0.032

RCOR1 (UniProt Q9UKL0)
inactive: erlotinib -0.023 | [1] 0.065 | [2] -0.004 | [3] -0.053 | [4] -0.051 | [5] 0.005 | [6] -0.035 | [7] -0.008 | [8] 0.017 | IRAK-1-4 Inhibitor I 0.003

RIOK3 (UniProt O14730)
inactive: erlotinib 0.043 | [1] -0.114 | [2] -0.057 | [3] 0.029 | [4] -0.011 | [5] 0.023 | [6] 0.092 | [7] 0.016 | [8] -0.006 | IRAK-1-4 Inhibitor I 0.016

RPS6KA1 (UniProt Q15418)
inactive: erlotinib 0.001 | [1] -0.064 | [2] 0.006 | [3] -0.029 | [4] 0.04 | [5] 0.13 | [7] -0.009 | [8] 0.06 | IRAK-1-4 Inhibitor I -0.036
active: [6] 0.509

RAI14 isoform 2 (UniProt Q9P0K7)
inactive: erlotinib 0.015 | [1] 0.006 | [2] -0.007 | [3] 0.004 | [4] 0.001 | [5] 0.021 | [6] 0.02 | [7] 0 | [8] -0.018 | IRAK-1-4 Inhibitor I -0.028

RSU1 (UniProt Q15404)
inactive: erlotinib 0.017 | [1] 0.006 | [2] -0.039 | [3] -0.052 | [4] -0.011 | [5] -0.003 | [6] 0.017 | [7] 0.009 | [8] -0.027 | IRAK-1-4 Inhibitor I 0

RBBP7 isoform 2 (UniProt Q16576)
inactive: erlotinib -0.036 | [1] 0.046 | [2] -0.036 | [3] -0.03 | [4] -0.013 | [5] -0.002 | [6] 0.055 | [7] 0.041 | [8] -0.026 | IRAK-1-4 Inhibitor I -0.006

RDH14 (UniProt Q9HBH5)
Sequence of UniProt Q9HBH5 (Q9HBH5 whole entry, looked up): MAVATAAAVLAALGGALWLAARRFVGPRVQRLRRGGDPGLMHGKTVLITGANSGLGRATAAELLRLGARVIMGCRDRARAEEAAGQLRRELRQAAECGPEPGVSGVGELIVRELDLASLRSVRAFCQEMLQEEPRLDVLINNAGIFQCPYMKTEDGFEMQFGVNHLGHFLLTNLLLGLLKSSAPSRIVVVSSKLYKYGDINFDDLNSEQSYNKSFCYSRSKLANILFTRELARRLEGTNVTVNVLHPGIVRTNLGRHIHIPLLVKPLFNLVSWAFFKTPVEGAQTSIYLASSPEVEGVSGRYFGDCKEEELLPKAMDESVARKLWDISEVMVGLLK
inactive: erlotinib -0.019 | [1] 0.021 | [2] -0.056 | [3] -0.049 | [4] 0.037 | [5] 0.021 | [6] 0.024 | [7] 0.036 | [8] -0.057 | IRAK-1-4 Inhibitor I 0.018

REEP6 (UniProt Q96HR9)
Sequence of UniProt Q96HR9 (Q96HR9 whole entry, looked up): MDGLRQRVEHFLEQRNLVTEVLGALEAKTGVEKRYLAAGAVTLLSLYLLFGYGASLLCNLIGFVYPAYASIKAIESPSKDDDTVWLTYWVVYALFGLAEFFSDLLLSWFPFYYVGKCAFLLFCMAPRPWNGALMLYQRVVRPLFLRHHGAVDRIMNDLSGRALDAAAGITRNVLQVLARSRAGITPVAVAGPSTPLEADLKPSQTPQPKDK
inactive: erlotinib -0.023 | [1] -0.026 | [2] 0.008 | [3] 0.077 | [4] -0.06 | [5] -0.029 | [6] -0.069 | [7] 0.021 | [8] -0.022 | IRAK-1-4 Inhibitor I -0.05

RIOK1 (UniProt Q9BRS2)
Sequence of UniProt Q9BRS2 (Q9BRS2 whole entry, looked up): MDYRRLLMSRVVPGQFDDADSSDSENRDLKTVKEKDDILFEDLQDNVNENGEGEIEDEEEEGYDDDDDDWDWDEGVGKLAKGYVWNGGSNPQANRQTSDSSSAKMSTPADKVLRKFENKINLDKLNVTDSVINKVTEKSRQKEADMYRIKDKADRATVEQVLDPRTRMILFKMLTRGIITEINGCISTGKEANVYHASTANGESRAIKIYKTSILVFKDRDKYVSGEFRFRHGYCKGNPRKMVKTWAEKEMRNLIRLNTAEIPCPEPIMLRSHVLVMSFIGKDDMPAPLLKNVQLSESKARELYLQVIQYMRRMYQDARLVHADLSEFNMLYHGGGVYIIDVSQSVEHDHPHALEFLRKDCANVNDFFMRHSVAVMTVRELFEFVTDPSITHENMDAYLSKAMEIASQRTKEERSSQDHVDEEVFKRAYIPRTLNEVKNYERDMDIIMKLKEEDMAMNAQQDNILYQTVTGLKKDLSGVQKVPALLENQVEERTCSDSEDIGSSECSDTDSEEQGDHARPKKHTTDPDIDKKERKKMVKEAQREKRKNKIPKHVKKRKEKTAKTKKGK
inactive: erlotinib -0.033 | [1] -0.029 | [2] 0.034 | [3] 0.209 | [5] 0.128 | [7] -0.024 | [8] 0.028 | IRAK-1-4 Inhibitor I -0.02
active: [4] 0.393 | [6] 0.4

SCML2 (UniProt Q9UQR0)
inactive: erlotinib 0.021 | [1] 0.038 | [2] 0.019 | [3] 0.068 | [4] -0.046 | [5] 0 | [6] -0.028 | [7] -0.003 | [8] 0.043 | IRAK-1-4 Inhibitor I -0.01

SAMD4A (UniProt Q9UPU9)
Sequence of UniProt Q9UPU9 (Q9UPU9 whole entry, looked up): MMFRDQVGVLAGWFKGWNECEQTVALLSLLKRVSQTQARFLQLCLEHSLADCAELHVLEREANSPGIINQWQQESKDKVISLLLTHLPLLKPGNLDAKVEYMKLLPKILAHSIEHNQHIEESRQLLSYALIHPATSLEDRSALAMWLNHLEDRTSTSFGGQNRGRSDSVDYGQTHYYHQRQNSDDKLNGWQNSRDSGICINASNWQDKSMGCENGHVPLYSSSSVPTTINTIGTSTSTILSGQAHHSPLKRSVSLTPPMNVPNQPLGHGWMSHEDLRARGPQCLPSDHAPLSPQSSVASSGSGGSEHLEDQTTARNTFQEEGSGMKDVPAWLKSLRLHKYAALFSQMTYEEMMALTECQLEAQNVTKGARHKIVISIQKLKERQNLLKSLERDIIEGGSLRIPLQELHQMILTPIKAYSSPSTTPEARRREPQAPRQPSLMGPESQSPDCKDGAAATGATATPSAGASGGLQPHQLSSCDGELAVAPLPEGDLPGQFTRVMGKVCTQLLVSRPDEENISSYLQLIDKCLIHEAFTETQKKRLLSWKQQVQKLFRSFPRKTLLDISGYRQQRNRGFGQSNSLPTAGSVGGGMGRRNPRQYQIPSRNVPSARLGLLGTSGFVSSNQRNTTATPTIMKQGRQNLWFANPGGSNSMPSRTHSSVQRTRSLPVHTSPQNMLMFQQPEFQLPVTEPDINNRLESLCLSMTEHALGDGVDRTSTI
inactive: erlotinib -0.172 | [1] -0.014 | [2] 0.11 | [3] 0.097 | [4] -0.153 | [5] 0.11 | [6] -0.041 | [7] -0.046 | [8] 0.013 | IRAK-1-4 Inhibitor I 0.063
